# Data as given in PubChem BioAssay AID2685 (National Center for Advancing Translational Sciences (NCATS), 2010).
# The campaign covered roughly 320,000 compounds. About 2,100 (0.66%) were called active. Roughly 53% stayed inconclusive and do not appear here. The call rests on the fitted dose curve; in most records, active means well fitted inhibition curve with a large enough effect in the signal ratio, with a control signal flat (not every such curve was filed as active); inconclusive means small, poorly fitted or top-dose-only effect, or effect the other way, or a change in a side signal; inactive means flat fitted curve, though single readings scatter; the % refers to the signal ratio. This excerpt belongs to a sample that is enriched for actives.
# Test: qHTS Assay for Lipid Storage Modulators in Drosophila S3 Cells;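 on cell number change: cells counted by Cell Tracker Red CMTPX staining in the red channel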; on lipid storage change, negative = inhibition: on the % scale 0 is the no-effect control and ±100 the full control effect
# Conditions: BODIPY lipid droplet fluorescence, 18-24 h, cells fed with added oleic acid; cell number change: measured here: cell count max response; series mostly up to 46.1 µM; lipid storage change, negative = inhibition: at the top concentration
# Method in brief: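 Drosophila S3 cells loaded with oleic acid (400 uM, as added) and compounds at several concentrations; lipid droplets imaged by 488-nm laser-scanning cytometry, 500–530 nm intensity and object ratio to cell channel. Percent activity normalized to 20 uM Triacsin C.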
# Potency means the concentration at half of the fitted maximal effect.
SMILES,"lipid storage change, negative = inhibition",cell number change,outcome,Potency
COc1ccc(C(=O)OC2C[C@H]3CC[C@H](C2)N3C)cc1OC (stereo not given in full),-1.64% (inactive),,,
[N-]=[N+]=NCc1cn2cccnc2n1,-11.6% (inactive),-11.7%,,
CNP1(NC)=NC(C(F)(F)F)=NC(C(F)(F)F)=N1,-21.3% (inactive),,,
FC(F)(F)c1ccccc1N1CC1c1ccncc1 (stereo not given),10.2% (inactive),-4.55%,,
O=C1NC(=O)C(=Cc2ccsc2)C(=O)N1,-2.16% (inactive),11.6%,,
COc1ccc(C)cc1NC(=O)c1c(C)nn(Cc2ccccc2)c1Cl,,-8.13%,inactive,
C(CCc1nn[nH]n1)CCc1nn[nH]n1,-0.854% (inactive),0.918%,,
O=C1NC(=O)C(Cc2cccs2)C(=O)N1,,-13%,,25.9 µM (active)
CCC1CCCCN1CC(=O)c1ccc(OC(F)F)cc1 (stereo not given),1.27% (inactive),2.66%,,
O=C(CCN1C(=O)COc2ccccc21)N1CCC2(CC1)OCCO2,2.07% (inactive),1.47%,,
O=C(NCc1cccnc1)Nc1ccccc1Cl,,-20.1%,inactive,
Cc1ccccc1-n1c(O)c(C(c2ccncc2)c2c(O)n(-c3ccccc3C)c(=O)[nH]c2=O)c(=O)[nH]c1=O,-7.77% (inactive),5.35%,,
O=C(c1ccc(Br)cc1)C12CN3CN(CN(C3)C1)C2,2.2% (inactive),8.31%,,
COC(=O)C1=C(c2ccc(OC(F)(F)F)cc2)C[C@@H]2CC[C@H]1N2C(=O)NCCOc1ccccc1Cl,,,inactive,
O=c1[nH]c(=O)n(-c2ccc(Br)cc2)c(O)c1C=NC(CO)(CO)CO,-18.1% (inactive),-6.55%,,
O[C@@H]1CCCC[C@H]1N1CCC(c2ccccc2)CC1,,,,-4.74%
CN1C2CCC1CC(OC(=O)c1ccc(Cl)cc1)C2 (stereo not given),6.86% (inactive),1.41%,,
C/C=C1/CC(C)C(C)(O)C(=O)OCC2CCN3CCC(OC1=O)C23 (stereo not given),1.68% (inactive),3.31%,,
COC(=O)C1=C(c2ccccc2OCc2ccccc2)C[C@@H]2CC[C@H]1N2C(=O)NCc1ccc(OC)cc1,,-4.45%,inactive,
CC1(C)CC(n2[nH]c(=O)c3c2NC(=O)CSC3c2ccc(F)cc2)CCO1 (stereo not given),5.29% (inactive),1.16%,,
c1ccc(C2CC3CC(c4ccco4)N2O3)cc1 (stereo not given),6.42% (inactive),2.08%,,

SMILES,"lipid storage change, negative = inhibition",cell number change,outcome,Potency
O=P(O)(O)Cc1ccccc1OP(=O)(c1ccccc1)c1ccccc1,9.67% (inactive),-17.7%,,
COC(=O)C1=CO[C@@H](C)[C@@H]2CN3CC[C@]4(C(=O)Nc5ccccc54)[C@@H]3C[C@H]12,-0.0503% (inactive),-15.3%,,
CC(=O)N1N=C2C3CCN(CC3)C2C1c1ccccc1 (stereo not given),-8.99% (inactive),1.69%,,
O=C(Nc1cccc(Cl)c1)N1C[C@H]2C[C@@H](C1)c1cccc(=O)n1C2,17.1% (inactive),-7.76%,,
O=C(Cn1c(=O)n(CC2CS2)c2ccccc21)N1CCCCCC1 (stereo not given),1.02% (inactive),9.44%,,
O=C(c1cccc2ccccc12)C1CCCN(Cc2ccon2)C1 (stereo not given),10.3% (inactive),0.85%,,
Cc1ccc(-n2c(O)c(/C=N/NC(=O)c3ccncc3)c(=O)[nH]c2=O)cc1,-4.67% (inactive),-2.6%,,
O=P(O)(O)COc1ccccc1P(=O)(c1ccccc1)c1ccccc1,,,,16.4 µM (active)
CN(C)C(=O)Nc1cccc(OC(=O)N(C)C)c1,,,,32.6 µM (active)
O=c1[nH]c(=S)n(C2CC2)c(O)c1C=NCc1cccnc1,-23.1% (inactive),11.1%,,
CSc1ncc(/C=C2/C(=O)NC(=O)N(c3ccc(C)cc3)C2=O)cn1,7.12% (inactive),8.62%,,
COC(=O)C1=C(c2ccc3ccccc3c2)C[C@@H]2CC[C@H]1N2C(=O)NC1Cc2ccccc2C1,,-10.8%,inactive,
O=P(O)(O)Oc1ccccc1P(=O)(c1ccccc1)c1ccccc1,-5.41% (inactive),13.5%,,
CC(C)CC(NS(=O)(=O)c1ccc2c(c1)oc(=O)n2C)C(=O)NCc1cccnc1 (stereo not given),,,,1.64 µM (active)
CSc1nc(N2CCN(C)CC2)c2ccccc2n1,2.69% (inactive),12%,,
O=c1c2ccccc2ncn1-c1ccc([N+](=O)[O-])c(C(F)(F)F)c1,12.7% (inactive),7.19%,,
CCOC(=O)c1cccc([P+](=O)O)c1,3.53% (inactive),4.86%,,
Cc1ccc(CN2C(=O)CN=C(c3ccccc3)c3ccccc32)cc1,,11.7%,,10.3 µM (active)
CN(C)c1ccc(NC(=O)CN2C(=O)CN=C(c3ccccc3)c3ccccc32)cc1,,-43.3%,,10.3 µM (active)
COc1cc(/C=C2\C(=O)NC(=O)N(c3ccccc3)C2=O)cc(OC)c1OC,,,,0.731 µM (active)
C=CCn1c(C)c(C=C2C(=O)NC(=O)NC2=O)c2ccccc21,9.58% (inactive),5.7%,,

SMILES,"lipid storage change, negative = inhibition",cell number change,outcome,Potency
CCN(CC)CCN=Cc1c(O)n(CCc2ccccc2)c(=O)[nH]c1=O,2.23% (inactive),12.9%,,
O=C(Nc1ccc(F)cc1)N1CC2CC(C1)c1cccc(=O)n1C2 (stereo not given),-5.85% (inactive),-3.93%,,
C[n+]1c(-c2ccccc2)cc(-c2ccc(O)cc2)cc1-c1ccccc1,24.3% (inactive),-18%,,
COC(=O)C1=C(c2ccccc2OCc2ccccc2)C[C@@H]2CC[C@H]1N2C(=O)NCc1ccc(N(C)C)cc1,,-7.57%,,23.1 µM (active)
Cc1nc2ccccc2c(=O)n1-c1ccc(Cl)c(Cl)c1,,8.67%,inactive,
CSc1ccccc1C(=O)C1CCCN(Cc2cccc(C)n2)C1 (stereo not given),3.17% (inactive),5.61%,,
CN(C)CCN=Cc1c(O)n(C2CCCCCC2)c(=O)[nH]c1=O,-7.53% (inactive),6.67%,,
CN1C(=O)/C(=C\c2ccc(N3CCCCCC3)cc2)C(=O)NC1=S,-13.9% (inactive),9.11%,,
O=C1NC(=O)C(CCc2ccncc2)(Cc2ccc(OCc3ccccc3)cc2)C(=O)N1,-0.298% (inactive),9.1%,,
Cc1ccc(-c2cc(-c3ccc(C)cc3)[n+](-c3ccc(C(=O)O)cc3)c(-c3ccc(C)cc3)c2)cc1,8.58% (inactive),12.1%,,
Cc1cc2oc(=O)cc(-c3cc4ccccc4o3)c2cc1OC(=O)N(C)C,,20.3%,,18.4 µM (active)
Cc1ccc(/C=C2/C(=O)NC(=O)N(CCc3ccc(F)cc3)C2=O)o1,-1.73% (inactive),-2.41%,,
Cc1ccc2[nH]c3c(c2c1)CN(C(=O)CN1C[C@H]2C[C@@H](C1)c1cccc(=O)n1C2)CC3,17.7% (inactive),14.9%,,
NC(=O)CSc1nnc([C@@H](N)Cc2c[nH]c3ccccc23)o1,-10.3% (inactive),,,
COc1ccc(OC)c(NP(=O)(Oc2ccc(Cl)cc2)Oc2ccc(Cl)cc2)c1,8.47% (inactive),16.2%,,
Cc1ccc(N2C(=O)/C(=C/c3ccc(CN(CCC#N)S(C)(=O)=O)o3)C(=O)NC2=S)cc1,-8.75% (inactive),9.59%,,
O=c1[nH]c(=O)n(CCC2=CCCCC2)c(O)c1/C=N/N1CCOCC1,-0.237% (inactive),8.55%,,
N#Cc1c(N2CCNCC2)nc(-c2ccco2)c2c1CCCC2,-5.93% (inactive),11.9%,,
O=C1NC(=S)NC(=O)C1=Cc1cccn1-c1ccc(O)cc1,-23.9% (inactive),-0.957%,,
O=C(c1ccc2c(=O)n(Cc3ccc4c(c3)OCO4)c(=S)[nH]c2c1)N1CCC2(CC1)OCCO2,-17.8% (inactive),-17%,,
